The values below come from PubChem BioAssay (NCI).

Some test systems named below: SK-MEL-2 melanoma; EKVX NSCLC; SN12C renal; UO-31 renal; TK-10 renal; ACHN renal; CAKI-1 renal; A498 renal; MOLT-4 leukemia; SR leukemia; RPMI-8226 leukemia; OVCAR-8 ovarian; OVCAR-5 ovarian; OVCAR-4 ovarian; SK-OV-3 ovarian; IGROV1 ovarian; OVCAR-3 ovarian; HS 578T breast; NCI/ADR-RES ovarian.
Holding throughout (test): NCI-60 one-dose screen, 48 h (100 = growth as untreated, 0 = no growth, -100 = all killed)
What all share (conditions): 10 µM

This is part of a sample that, as a whole, favours compounds with a hit. Of some 83,000 tested, about 20% had one in any assay.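 Cells were grown in 96-well plates and exposed to the test compound at a single concentration for 48 hours; results are reported as percent growth, with values below 10 considered active.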 A number with no mark means an inactive call. Activity calls are given as the source filed them.

As for `CNC(=O)c1cc(Oc2ccc3c(c2)sc2nc(-c4ccc(N)cc4)cn23)ccn1`, the growth in the assay with SK-MEL-2 melanoma was 35.8%; in the assay on EKVX NSCLC, 40.9%; with SN12C renal, 29.4%; in the assay on UO-31 renal, 43.8%; with TK-10 renal, 57.4%; in the assay on ACHN renal it was 29.1%. The growth in the assay on CAKI-1 renal is 43.9%; in the assay on A498 renal, 26.7%; in the assay with MOLT-4 leukemia, 15%; in the assay on SR leukemia, 28.3%; in the assay on RPMI-8226 leukemia it was 40.5%; in the assay with OVCAR-8 ovarian, 10.9%. Also, the growth is 64.2% with OVCAR-5 ovarian; 59.7% in the assay on OVCAR-4 ovarian; 21.2% in the assay with SK-OV-3 ovarian; 31.6% in the assay with IGROV1 ovarian; 1.42% (active) in the assay with OVCAR-3 ovarian; 54.9% in the assay on HS 578T breast. For the same compound, in the assay with NCI/ADR-RES ovarian, the growth is 11.2%.
For the compound `C(=N\Nc1ncnc2sc3c(c12)CCNC3)/c1cccc2ccccc12`, the growth in the assay on SK-MEL-2 melanoma is 109%; in the assay with EKVX NSCLC, 92.7%; in the assay on SN12C renal it was 82.4%; with UO-31 renal it was 74.4%; in the assay on TK-10 renal it was 104%; with ACHN renal, 47.9%. Besides, the growth in the assay on CAKI-1 renal is 92%; with A498 renal it was 98%; in the assay with MOLT-4 leukemia, 48.1%; with SR leukemia, 22%; in the assay with RPMI-8226 leukemia it was -30.1% (active); in the assay with OVCAR-8 ovarian it was 58.2%. Further, the growth was 89.8% in the assay on OVCAR-5 ovarian; 42.7% in the assay on OVCAR-4 ovarian; 103% with SK-OV-3 ovarian; 89.9% in the assay with IGROV1 ovarian; 113% in the assay on OVCAR-3 ovarian; 96.8% with HS 578T breast. Besides, the growth in the assay with NCI/ADR-RES ovarian was 75.4%.
`CCN(CCCNc1cc2c(c(N)c1S(=O)(=O)O)C(=O)c1ccccc1C2=O)c1ccccc1`: the growth was 103% with SK-MEL-2 melanoma; 103% in the assay on EKVX NSCLC; 87.4% in the assay with SN12C renal; 75.2% in the assay on UO-31 renal; 116% in the assay with TK-10 renal; 103% in the assay on ACHN renal. Besides, the growth was 95.7% with CAKI-1 renal; 103% in the assay with A498 renal; 108% in the assay with MOLT-4 leukemia; 118% in the assay on SR leukemia; 101% in the assay on RPMI-8226 leukemia; 96.4% with OVCAR-8 ovarian. Further, the growth in the assay on OVCAR-5 ovarian was 107%; in the assay on OVCAR-4 ovarian it was 109%; with SK-OV-3 ovarian it was 100%; in the assay with IGROV1 ovarian, 114%; in the assay with OVCAR-3 ovarian it was 111%; in the assay on HS 578T breast it was 93.5%. In addition, in the assay on NCI/ADR-RES ovarian, the growth is 99.8%.
With `C[C@@H](C[C@H](CCO)c1ccccc1)c1ccc2ccccc2c1`, the growth in the assay on SK-MEL-2 melanoma is -0.232% (active); in the assay with EKVX NSCLC it was -44% (active); with SN12C renal, -80.8% (active); in the assay with UO-31 renal, -86% (active); in the assay on TK-10 renal, -6.8% (active); with ACHN renal it was -91.3% (active). Besides, the growth in the assay with CAKI-1 renal was 10.5%; in the assay with A498 renal, -0.126% (active); with MOLT-4 leukemia it was -54.2% (active); in the assay with SR leukemia it was -41.4% (active); in the assay on RPMI-8226 leukemia, -18.8% (active); in the assay with OVCAR-8 ovarian, -39% (active). Also, the growth was -69% (active) with OVCAR-5 ovarian; -81% (active) with OVCAR-4 ovarian; 23.8% in the assay with SK-OV-3 ovarian; -88% (active) in the assay on OVCAR-3 ovarian; -9.29% (active) with HS 578T breast; -60.5% (active) with NCI/ADR-RES ovarian.
Regarding `O=C(O)c1ccc(-n2cc(CNc3ccc(Oc4ccccc4)cc3)c(-c3ccccc3)n2)cc1`, the growth with SK-MEL-2 melanoma is 88.5%; in the assay with EKVX NSCLC, 85.1%; in the assay with SN12C renal, 93.4%; with UO-31 renal, 76.6%; in the assay on TK-10 renal, 90.1%; with ACHN renal it was 87.4%. The growth in the assay with CAKI-1 renal is 86.4%; with A498 renal it was 83.2%; with MOLT-4 leukemia, -4.16% (active); in the assay on SR leukemia, 38.6%; in the assay with RPMI-8226 leukemia it was 73%; with OVCAR-8 ovarian, 92.3%. Further, the growth with OVCAR-5 ovarian is 98.9%; in the assay on OVCAR-4 ovarian, 81.4%; in the assay on SK-OV-3 ovarian it was 112%; with IGROV1 ovarian it was 86.4%; with OVCAR-3 ovarian it was 86.9%; with HS 578T breast, 105%. The growth with NCI/ADR-RES ovarian is 90.1%.
As for `O=C(CCCSc1nc(-c2ccc(Cl)cc2)cc(-c2ccc(Cl)cc2)n1)NO`, the growth in the assay on SK-MEL-2 melanoma was 20.8%; with EKVX NSCLC it was -19.7% (active); in the assay on SN12C renal, 4.81% (active); in the assay on UO-31 renal, -34.9% (active); in the assay on TK-10 renal it was 24.3%; in the assay on ACHN renal, 2.26% (active). In addition, the growth in the assay on CAKI-1 renal is 2.08% (active); with A498 renal, -3% (active); with MOLT-4 leukemia, 4.91% (active); in the assay with SR leukemia, 7.59% (active); in the assay on OVCAR-8 ovarian, 13.7%; with OVCAR-5 ovarian it was 18%. For the same compound, the growth in the assay with OVCAR-4 ovarian was 19.2%; in the assay on SK-OV-3 ovarian, 14.2%; in the assay with IGROV1 ovarian, 24.8%; with OVCAR-3 ovarian, 5.4% (active); in the assay on HS 578T breast, 53.5%; with NCI/ADR-RES ovarian, -28.7% (active).
On to `Cc1noc(C)c1CSc1ccccc1C(=O)N1CCN(c2cccc(C(F)(F)F)c2)CC1`, for which the growth was 85.1% in the assay on SK-MEL-2 melanoma; 66.7% in the assay with EKVX NSCLC; 80.2% in the assay with SN12C renal; 67.5% in the assay with UO-31 renal; 91.3% in the assay on TK-10 renal; 84.9% in the assay with ACHN renal. Also, the growth is 68.8% in the assay on CAKI-1 renal; 77.5% in the assay with A498 renal; 67.6% in the assay on MOLT-4 leukemia; 39% with SR leukemia; 54.3% in the assay with RPMI-8226 leukemia; 94.2% in the assay on OVCAR-8 ovarian. Besides, the growth in the assay with OVCAR-5 ovarian was 88.1%; in the assay on OVCAR-4 ovarian, 67%; in the assay with SK-OV-3 ovarian, 75.3%; with IGROV1 ovarian, 83.7%; in the assay with OVCAR-3 ovarian it was 82.1%; with HS 578T breast, 90.4%. Also, in the assay on NCI/ADR-RES ovarian, the growth was 72.3%.
For the compound `O=C(CCc1nnc2sc(-c3cc(O)c(O)c(O)c3)nn12)c1nc2ccccc2[nH]1`, the growth in the assay with SK-MEL-2 melanoma is 111%; in the assay on EKVX NSCLC, 96.7%; with SN12C renal it was 107%; with UO-31 renal it was 83.2%; in the assay with TK-10 renal, 117%; in the assay with ACHN renal, 106%. Also, the growth was 100% in the assay with CAKI-1 renal; 75.2% in the assay on A498 renal; 92.3% with MOLT-4 leukemia; 49.6% in the assay with SR leukemia; 87% in the assay on RPMI-8226 leukemia; 94.7% with OVCAR-8 ovarian. Besides, the growth is 117% in the assay with OVCAR-5 ovarian; 104% in the assay on SK-OV-3 ovarian; 109% in the assay with IGROV1 ovarian; 119% with OVCAR-3 ovarian; 88.2% in the assay on HS 578T breast; 94.2% with NCI/ADR-RES ovarian.
